Experimental data as given in PubChem BioAssay.

These compounds were tested against Alpha-bungarotoxin (Bungarus multicinctus) (UniProt P60615) (assay: alpha-bungarotoxin binders on microarray, profiling panel, artefact control for SMM control protein annotation, biochemical, small-molecule microarray, Alexa647 label, 635/667 nm fluorescence (AID 1117)). Conditions: alpha-BTX-A647 binding fluorescence, higher = more signal.
Sequence of Alpha-bungarotoxin (Bungarus multicinctus) (P60615 whole entry, looked up): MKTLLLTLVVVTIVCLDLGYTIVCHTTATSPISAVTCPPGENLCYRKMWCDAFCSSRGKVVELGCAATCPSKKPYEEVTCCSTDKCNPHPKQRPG

Row | Compound | composite z-score
1 | CC[C@H]1C2=C3C(CC[C@H]4C(OCc5ccc(F)cc5C(F)(F)F)OC[C@](C)([C@@H]34)N(C(=O)OC(C)(C)C)C2)C(COC(C)=O)C1COC(C)=O (stereo partly drawn) | 0.729
2 | [N-]=[N+]=NCc1ccccc1[C@H]1OC(c2ccc(OCCCO)cc2)=N[C@@]1(CCS(=O)(=O)c1ccccc1)C(=O)NCCN1CCOCC1 | 1.3
3 | C=C(CCCC)/C(=C/C[C@@H](OC(C)=O)c1ccc(OCCO)cc1)c1cc(C(=O)OC)ccc1OC | 0.722
4 | O=C1C2C=CC(C(O)c3ccccn3)N(Nc3ccc([N+](=O)[O-])cc3)C2C(=O)N1c1ccccc1 (stereo not drawn) | 1.11
5 | CCN1C(=O)C2CC(=O)C3C(CN(S(=O)(=O)c4ccc(C)cc4)C3c3ccc(C)cc3)C2C1=O (stereo not drawn) | -0.344
6 | COC(=O)C1=CC(CCCO)=CC(c2ccc(CN3CCCC3)cc2)N(C)C=C1C(=O)OC (stereo not drawn) | 0.57
7 | CCOC(=O)C[C@H]1[C@H](OC(=O)c2cc3ccccc3oc2=O)[C@@H](NC(=O)c2ccc(-c3ccccc3)cc2)c2cc(OCCCO)ccc2N1C(=O)Cc1ccc(OC)cc1 | 0.731
8 | C=CCNC(=O)[C@H]1[C@@H]2C(=O)O[C@@H](c3ccccc3)[C@@H](c3ccccc3)N2[C@@H](c2ccc(OCCO)cc2)[C@]12C(=O)N(C(=O)OCCOC)c1ccc(C#CCNC(N)=O)cc12 | 2.1
9 | O=C1C[C@@](C(=O)NCC(F)(F)F)(c2ccc([N+](=O)[O-])cc2)[C@@H](c2ccc(CO)cc2I)N1CC12CC3CC(CC(C3)C1)C2 | 1.23
10 | COc1cc2c(cc1O)C(C)N(Cc1sc3ccccc3c1Cl)CC2 (stereo not drawn) | 0.201
11 | CCCCCCCCCCC(O)C1C=CC2C(=O)N(C)C(=O)C2N1Nc1ccccc1 (stereo not drawn) | -0.868
12 | COC(=O)[C@@]1(Cc2ccccc2)[C@H]2c3cc(C(=O)N(C)C)n(Cc4ccc(Cl)c(C(F)(F)F)c4)c3C[C@H]2CN1C(=O)c1ccccc1 | 0.995
13 | COC(=O)[C@@]1(Cc2ccc(F)cc2)[C@H]2c3cc(C(=O)N4CCCC4)n(CCc4c[nH]c5cc(F)ccc45)c3C[C@H]2CN1C(=O)c1ccccc1 | 0.841
14 | C=CCNC(=O)[C@@H]1[C@H]2C(=O)O[C@H](c3ccccc3)[C@H](c3ccccc3)N2[C@H](c2ccc(OCCO)cc2)[C@@]12C(=O)Nc1ccc(C#CC3=CCCCC3)cc12 | 2.23
15 | C=CCOC(=O)[C@H]1[C@@H]2C(=O)O[C@@H](c3ccccc3)[C@@H](c3ccccc3)N2[C@@H](c2ccc(OCCOC(=O)[C@H]3C[C@H]4C(=O)NCC(=O)N4[C@H]3c3ccc(O)cc3)cc2)[C@]12C(=O)Nc1ccccc12 | 1.77
16 | CO[C@H]1O[C@H](CO)[C@@H](OC(=O)Nc2cccc(F)c2)[C@H](OC(=O)c2cc3ccccc3[nH]2)[C@H]1OC(=O)c1cc2ccccc2[nH]1 | 0.698
17 | O=C1O[C@@H](c2ccccc2)[C@@H](c2ccccc2)N2[C@@H](c3ccccc3OCCO)[C@]3(C(=O)Nc4ccc(C#CC5(O)CCCCCC5)cc43)[C@@H](C(=O)N3CCCCCCC3)[C@H]12 | 4.54
18 | CCCCCCc1nc(Cc2cc(OC)c(OC)c(OC)c2)c(C)c2c1[Si](C(C)C)(C(C)C)OC2 | -0.101
19 | [N-]=[N+]=NCc1ccccc1[C@H]1OC(c2ccc(OCCCO)cc2)=N[C@@]1(CCS(=O)(=O)c1ccccc1)C(=O)O | -0.553
20 | COc1ccc(NN2C(C(O)c3ccc(F)cc3)C=CC3C(=O)N(C4CCCCC4)C(=O)C32)cc1 (stereo not drawn) | 1.37
21 | CC1C2C(CCCO)=CC(C3C(=O)N(C)C(=O)C23)N1Cc1cccc(OC(F)(F)F)c1 (stereo not drawn) | 1.42
22 | CCOC(=O)C1=C[C@@H](C(C)(C)C)N(S(=O)(=O)c2ccc(C)cc2)[C@H]1c1ccc(OC)cc1 | 1.14
23 | Cc1ccc(N2C(=O)c3ccccc3[C@@H](C(=O)NCCN3CCOCC3)[C@@H]2c2ccc(CO)cc2)nc1 | -0.843
24 | O=C(N1CCOCC1)[C@]1(CCS(=O)(=O)c2ccccc2)N=C(c2ccc(OCCCO)cc2)O[C@@H]1c1ccccc1 | 1.82
25 | C=CCC(OC(C)=O)[C@@H]1[C@@H](N(Cc2ccc(-c3ccccc3)cc2)C(=O)Cc2ccc(OC)cc2)c2cc(OCCCO)ccc2N1C(=O)Cc1ccc(OC)cc1 (stereo partly drawn) | 0.171
26 | C=C(COC)C(=O)CC[C@H](OC(C)=O)c1ccccc1OCCO | -0.15
27 | COc1cc(CO)cc(I)c1O[C@H]1C=C(C(=O)NCCO)C[C@@H](N(CCN2CCOCC2)C(=O)C2CCCO2)[C@@H]1O (stereo partly drawn) | -0.197
28 | CC(C)(C)OC(=O)CC[C@@]1(C(N)=O)N=C(c2ccc(OCCCO)cc2)O[C@@H]1c1ccccc1CN=[N+]=[N-] | 2.58
